HT1080 IDH1KD tx – qHTS for induction of synthetic lethality in tumor cells producing 2HG: qHTS for the HT-1080-IDH1KD cell line; HT-1080 IDH1 knockdown viability, ATP luminescence, 48 h; Potency, µM (doses to about 46.1 µM), without a hit: at the highest dose activity, negative = toxicity, usual class: cytotoxic; actives 2% (n = 360,000);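 further: potency means the concentration at half of the fitted maximal effect; 0% = DMSO wells and -100% = cell-free medium wells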
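HT-1080-IDH1KD cells (IDH1 knocked down), 750/well in RPMI with 5% FBS, treated with compound 48 h at 37 degrees C. Viability by CellTiter-Glo luminescence, normalised to DMSO and no-cell wells; concentration-response curves classed.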
IL-1B inflam inh – qHTS for Inhibitors of Inflammasome Signaling: IL-1-beta AlphaLISA Primary Screen; THP-1 LPS/ATP IL-1B secretion, AlphaLISA, 16 h; active compounds read low; activity change, % at 57.5 µM; actives 4.7% (n = 360,000); AID 743279, 2014; in the data active means activity change below about -50%; inconclusive means mostly about -30% to -49%
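Secreted IL-1B measured by AlphaLISA bead assay after 16 h compound exposure of THP-1 cells; compounds (final up to 57.5 uM) added 1 h before LPS (250 ng/mL) and ATP (1.25 mM) stimulation; lower signal means less secretion.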
DT40 TDP1 CPT – qHTS for Inhibitors of human tyrosyl-DNA phosphodiesterase 1 (TDP1): qHTS in cells in presence of CPT; chicken DT40 Tdp1-/-;hTDP1 cells + 20 nM CPT, ATP luminescence, 48 h; Potency, µM (highest dose often 46.2 µM), without a hit: at the top dose activity change, negative = growth inhibition, actives largely listed as inhibitors; actives 12% (n = 420,000); AID 686979, 2013; further: potency means the concentration at half of the fitted maximal effect; nearly all actives have a fitted effect of over 55% in size
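Chicken DT40 Tdp1-/- cells stably complemented with human TDP1 were seeded at 400 cells/well in medium containing 20 nM camptothecin, exposed to pin-transferred compounds, and grown at 37 °C for at least 48 hr. Viability was read as ATP luminescence.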
uPA surface inh – qHTS for Inhibitors of Cell Surface uPA Generation; actives 0.31% (n = 330,000); Potency, µM (series often up to 38.3 µM), for inactives: at the highest dose activity change, negative = inhibition, usual class: inhibitors; cell surface uPA generation assay, qHTS; active means well fitted inhibition curve with a large enough effect; inconclusive means small, poorly fitted or top-dose-only effect; inactive means no such curve, though single readings can be large or run the other way; tested in mouse RAW 264.7 cells; further: potency means the concentration at half of the fitted maximal effect; nearly all actives have a fitted effect of over 55% in size
HT1080NT lethal – qHTS for induction of synthetic lethality in tumor cells producing 2HG: qHTS for the HT-1080-NT fibrosarcoma cell line; actives 1.6% (n = 360,000); HT-1080-NT fibrosarcoma viability, CellTiter-Glo ATP luminescence, 48 h; Potency, µM (series often up to 46.1 µM), without a hit: top-dose activity, negative = less viability, usual class: cytotoxic;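 further: NT is the 2HG producing partner of a matched IDH1 knockdown line; potency means the concentration at half of the fitted maximal effect; 0% = DMSO-treated cells and -100% = media-only wells without cells; nearly all actives have a fitted effect of over 55% in size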
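HT-1080-NT fibrosarcoma cells (2HG-overproducing), 750 cells/well in RPMI with 5% FBS, dosed after 2 h and incubated 48 h at 37C. CellTiter-Glo luminescence normalized to DMSO and no-cell wells; concentration-response curves fitted and classed.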
TDP1 cell noCPT – qHTS for Inhibitors of human tyrosyl-DNA phosphodiesterase 1 (TDP1): qHTS in cells in absence of CPT; DT40 Tdp1-/- hTDP1 cells, no CPT, ATP luminescence, 48 h; actives 15% (n = 420,000); AID 686978, 2013; Potency, µM (titrated, usually from 46.2 µM), for the others: at the top dose activity change, negative = growth inhibition, most hits filed as inhibitors; further: potency means the concentration at half of the fitted maximal effect; nearly all actives have a fitted effect of over 55% in size
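Chicken DT40 Tdp1-/- cells complemented with human TDP1, screened without camptothecin (DMSO vehicle only), 400 cells/well. Compounds pin-transferred, cells incubated at 37 °C for at least 48 hr. Growth read as ATP-dependent luminescence (CellTiter-Glo, 30 min at RT).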
* marks the source's active call; other numbers are inactive results; ? = inconclusive; · = no result given. An excerpt weighted towards active compounds, which were near 19% of everything screened. Unless noted, the call rests on the fitted dose curve; in most records, active means well fitted curve in the direction sought with a large enough effect; inconclusive means small, poorly fitted or top-dose-only effect, or another doubt; inactive means no such curve, though single readings can be large; an effect the other way counts as inactive or inconclusive. Unless noted, on the % scale 0 is the no-effect control and ±100 the full control effect.

SMILES	HT1080 IDH1KD tx	IL-1B inflam inh	DT40 TDP1 CPT	uPA surface inh	HT1080NT lethal	TDP1 cell noCPT
Cn1c(N)c(C(=O)COC(=O)C2(c3ccc(Cl)cc3)CCCC2)c(=O)n(C)c1=O	-25.0%	19.2	14.6µM*	6.9%	?	11.6µM*
CCCC(=O)N1CCN(c2ccc(NC(=O)c3ccc4c(c3)OCCO4)cc2)CC1	2.4%	-9.0	-27.5%	1.8%	5.9%	-26.8%
COc1ccccc1CNC(=O)CSC1=Nc2ccccc2N=C(c2ccc(F)cc2)C1	·	·	25.9µM*	·	·	?
COc1ccc(-c2nc3ccc(C)cn3c2NCc2ccccc2)cc1SC1CCCCC1	?	0.0	13µM*	3.16µM*	?	23.1µM*
Cc1ccccc1Cn1c([N+](=O)[O-])cnc1C	1.6%	24.4	-5.3%	-9.8%	-1.9%	-12.2%
CCOC(=O)[C@@H]1[C@H]2COc3ccccc3[C@@H]2N2C(=O)N(c3ccc(C(F)(F)F)cc3)C(=O)[C@]12C	-7.8%	0.1	18.4µM*	-8.4%	8.9%	?
Cc1ccc(Oc2cc([N+](=O)[O-])cc3c2C(=O)Nc2ccccc2O3)cc1	-27.7%	-17.2	?	-4.3%	?	14.6µM*
Cc1nn(C)cc1S(=O)(=O)Nc1ccc(F)c(F)c1	-0.1%	17.1	1.2%	-1.5%	1.1%	1.9%
COc1c(C(=O)Nc2ccccc2N2CCOCC2)cc2ccccc2c1Br	-7.6%	-10.1	?	9.2%	-7.3%	23.1µM*
COc1ccc(-c2nnc(N3CCC(C)CC3)c3ccccc23)cc1	8.9%	2.6	?	0.1%	6.6%	16.4µM*
O=C(NCC1CCOCC1)c1cc(COc2ccc(F)cc2F)on1	-4.7%	-17.5	-15.4%	-3.9%	16.2%	-15.6%
O=C(Nc1ccc(Cl)c(Cl)c1)c1ccc(Cl)c(Cl)c1	6.1%	-6.1	?	5.9%	-1.2%	5.8µM*
CC(=O)Nc1ccc(S(=O)(=O)N2CCC(c3nc4c(nnn4Cc4ccccc4Cl)c(=O)[nH]3)CC2)cc1	-16.4%	-50.8*	25.7%	2.4%	-26.6%	16.2%
CCC(CC)COC(=O)C(C#N)c1nc2ccccc2nc1N1CCOCC1 (centres undefined)	-10.8%	-3.9	?	-0.7%	-11.4%	23.1µM*
O=C(OCc1nnc(-c2ccccc2)o1)C1CC(=O)N(Cc2ccco2)C1 (centres undefined)	2.2%	-6.4	-18.4%	-13.9%	0.1%	-16.5%
O=C(c1ccc(NC2=NC3CS(=O)(=O)CC3S2)cc1)N(CCO)Cc1ccccc1 (centres undefined)	12.2%	-22.6	-1.0%	8.2%	19.2%	16.7%
S=C(Nc1ccc(Cl)cc1)c1nc2ccccc2s1	-22.6%	-4.8	?	2.6%	?	14.6µM*
CCCCCCCCCCCCCC(=O)Nc1ccc(/C=C/c2ccnc3ccccc23)cc1	·	·	11.2µM*	·	·	17.8µM*
COc1ccc(OCc2cc(C(=O)NC(C)Cc3cccnc3)no2)c(Cl)c1 (centres undefined)	-19.0%	-15.1	?	-27.7%	-1.5%	23.1µM*
CCCc1ccc(S(=O)(=O)N(C)S(=O)(=O)c2ccc(F)cc2)cc1	1.5%	-4.7	-19.7%	0.6%	16.3%	0.4%
CC1(C)C(=O)C=CC(=O)C(C)(C)C(=O)C=CC(=O)C(C)(C)C2=CC=C(O2)C(C)(C)C(=O)C=CC1=O	?	-96.7*	0.82µM*	-7.9%	-0.4%	0.82µM*
C[C@@H](N)CCCP(=O)(O)O	·	·	-22.2%	·	·	-19.6%
COc1cccc(-c2ncc3ccccc3c2COC(=O)c2ccc(C(C)(C)C)cc2)c1	?	15.3	?	-15.3%	-14.7%	?
CCc1c(C)[nH]c2ccccc2c1=O	10.3%	0.0	?	-8.3%	16.4%	20.6µM*
O=C1CC(c2nnc(Cc3ccc(F)cc3)o2)CN1c1ccccc1 (centres undefined)	·	·	5.6%	·	·	-3.1%
SMILES	HT1080 IDH1KD tx	IL-1B inflam inh	DT40 TDP1 CPT	uPA surface inh	HT1080NT lethal	TDP1 cell noCPT
Cc1ccc(C(C)(C)c2ccc(C)cc2)cc1	·	·	2.8%	·	·	7.8%
COc1cc(NC(=O)Cn2c(=O)n(CC3CCC(C(=O)NCCc4ccccc4)CC3)c(=O)c3ccccc32)cc(OC)c1 (centres undefined)	·	·	11.6µM*	·	·	?
CC(O)(c1ccc(F)c(F)c1)c1nc(-c2cnc3ccccc3c2)cs1 (centres undefined)	?	31.6	16.4µM*	·	?	14.6µM*
COc1ccc(S(=O)(=O)N2CCC(C(=O)NN3CCCCC3)CC2)cc1OC	-0.9%	15.2	-0.2%	0.2%	2.7%	19.5%
CCCCc1nc(C(N)=O)c2[nH]c(=O)n(-c3ccc(OCC)cc3)c2n1	1.6%	-1.4	17.6%	8.5%	8.3%	-0.4%
COC(=O)c1scc(C)c1NC(=O)Cc1ccccc1	13.2%	20.0	9.4%	·	15.5%	-12.4%
C/C(=N\NC(=O)c1c(C)nc2ccccn12)c1ccc(O)cc1O	?	118.8	3.66µM*	-9.0%	?	3.66µM*
COc1ccc(CCN2CC(C(=O)NCCc3cnn(C)c3)CCC2=O)cc1 (centres undefined)	22.8%	-3.5	?	-9.9%	11.2%	?
Cc1cccc(NC(=O)CNC(=O)CN2C(=O)NC3(CCCCC3C)C2=O)c1C (centres undefined)	-7.0%	6.5	-1.4%	3.9%	0.3%	1.0%
CCc1nnc2c3ccccc3nc(Nc3ccccc3OC)n12	·	·	-11.7%	·	·	?
O=C(/C=C/c1c(Cl)cccc1Cl)NCc1ccco1	-29.6%	-17.4	?	-2.6%	?	5.8µM*
O=C(CCCN1C(=O)/C(=C/c2ccccc2Cl)SC1=S)Nc1cccnc1	-0.2%	?	4.61µM*	?	-1.7%	16.4µM*
COc1ccc(Nc2cc(Nc3cc(OC)c(OC)c(OC)c3)ncn2)cc1	-8.3%	-79.7*	18.4µM*	6.4%	-22.6%	20.6µM*
